Screening results as filed in PubChem BioAssay.
Peg3 prom inh: Peg3 promoter-driven luciferase inhibitors, primary screen, cell-based, HeLa, luciferase luminescence. HeLa PEG-Prom luciferase reporter, overnight. AID 588405, 2011. inhibition, % at 20 µM. actives 1.7% (n = 360,000);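 active = inhibition of at least 50% at 20 µM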
KKLEB cytotox: cytotoxicity in KKLEB CF airway cells, primary screen, cytotoxicity control for CF NF-kB inhibitor project, cell-based, uHTS, fluorescence assay plates. KKLEB CF airway cells viability, ATPlite luminescence, overnight; hits give low values; cells stimulated with P. aeruginosa culture filtrate. actives 0.36% (n = 360,000). activity change (cytotoxicity), % at 5 µM;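 active = corrected activity change at or below -50% at 5 µM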
CF NFkB inh: inhibitors of PAF-induced NF-kB signaling, primary screen, cell-based, GFP fluorescence, uHTS; KKLEB NF-kB-GFP reporter, GFP fluorescence overnight; inhibition, % at 5 µM; actives 0.86% (n = 360,000); AID 588850, 2011;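 active = at least 50% inhibition at 5 µM, scaled per plate between neutral and stimulator controls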;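 note: PAF is a Pseudomonas aeruginosa culture filtrate used as stimulus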
HIF-2a block: HIF-2a reporter inhibitors, primary screen, luminescence, 786-0 RCC cells. 786-0 RCC cells HIF-2a reporter, luciferase luminescence, overnight. inhibition, % at 18.8 µM. actives 0.72% (n = 360,000). AID 624352, 2012;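 active = inhibition of the luminescence signal of 40% or more relative to plate controls, in a single-dose primary screen at 18.75 µM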
TRPM1 prom inh: inhibitors of MITF-dependent TRPM1 promoter reporter, primary screen, cell-based, SK-MEL-5, single point, luciferase. SK-MEL-5 TRPM1 promoter luciferase, 24 h. inhibition, % at 12.5 µM. actives 0.83% (n = 330,000);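 active = mean inhibition across replicates of 60% or more, whatever share of single replicates reaches that level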
B2AR ag: beta2AR agonists driving receptor internalization, primary screen, cell-based, FAP fluorogen, flow cytometry; Beta-2 adrenergic receptor (Homo sapiens), P07550; Am2.2-beta2AR cells; response, % (test concentration not listed); actives 0.43% (n = 340,000);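 active = response above a set limit, near 3 SD of response in nonfluorescent compounds, cut at about 42% in these data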
Target sequence (P07550 whole entry, looked up): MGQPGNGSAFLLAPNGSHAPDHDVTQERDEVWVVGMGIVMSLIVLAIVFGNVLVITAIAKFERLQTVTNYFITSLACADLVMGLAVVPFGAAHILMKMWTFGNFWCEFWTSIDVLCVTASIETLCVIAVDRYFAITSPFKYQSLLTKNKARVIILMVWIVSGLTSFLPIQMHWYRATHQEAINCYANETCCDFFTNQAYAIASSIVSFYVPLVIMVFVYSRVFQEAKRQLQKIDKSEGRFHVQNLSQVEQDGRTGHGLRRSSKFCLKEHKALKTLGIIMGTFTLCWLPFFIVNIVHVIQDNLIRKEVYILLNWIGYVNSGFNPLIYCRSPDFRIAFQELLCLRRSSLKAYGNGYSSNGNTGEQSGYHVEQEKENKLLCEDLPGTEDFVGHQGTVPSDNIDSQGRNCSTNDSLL
Mdm2 MdmX conf: retested Mdm2-MdmX interaction blockers, confirmation, cell-based, luminescence, single concentration, set 2; SaOS-2 split-luciferase Mdm2/MdmX complementation; actives 99% (n = 740); shares compounds with HIF-2a block; inhibition, % at 8 µM; AID 504601, 2011;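 active = mean inhibition of the luminescence signal across two replicates at or above 26 percent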
HIF-2a conf: HIF-2a reporter inhibitor retest, confirmation, luminescence, 786-0 RCC cells; shares compounds with HIF-2a block; HIF-2a luciferase reporter luminescence, overnight; inhibition, % at 18.8 µM; actives 56% (n = 1,800);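 active = mean inhibition across four replicates of at least 40 percent at the single tested concentration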
HIF-1a cs: HIF-1a luciferase reporter signal reduction – MiaPaCa-2 cells, single concentration, counter-screen for HIF-2a inhibitor project, confirmation; shares compounds with HIF-2a block; MiaPaCa-2 HIF-1a luciferase reporter, desferoxamine, overnight; inhibition, % at 18.8 µM; actives 72% (n = 1,800);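 active = mean inhibition of the reporter signal across four replicates at the single tested dose of 50% or more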
Numbers stand for hits; n = inactive; x = not tested or not shown. Only some compounds are listed: those with a hit (about 2.8% of all), similar ones and a draw of the others.

SMILES	Peg3 prom inh	KKLEB cytotox	CF NFkB inh	HIF-2a block	TRPM1 prom inh	B2AR ag	HIF-2a conf	HIF-1a cs	others
CN1CCN(CC(O)COc2ccccc2)CC1 (stereo not drawn)	n	n	n	n	n	n	x	x
COC(=O)C(NC(=O)c1ccccc1)c1ccccc1 (stereo not drawn)	n	n	n	n	n	n	x	x
N#CCCSC(=S)C1CCCC1=N (stereo not drawn)	n	n	n	n	x	x	x	x
c1cncc(CNc2ncnc3ccc(-c4ccc5c(c4)OCCO5)cc23)c1	n	n	n	n	n	n	x	x
COC(=O)c1ccc(NC(=O)c2nc(S(=O)(=O)Cc3cccc(C)c3)ncc2Cl)cc1	99.0	-101.4	85.2	92.2	94.0	n	75.3	94.5	Mdm2 MdmX conf=103.5
COc1ccc(C(C[N+](=O)[O-])c2c(-c3ccccc3)cc3ccccn23)cc1OC (stereo not drawn)	n	n	n	n	n	n	x	x
Cc1ccc(S(=O)(=O)NC2=C(N3CCN(c4ccccc4F)CC3)C(=O)c3ccccc3C2=O)cc1	n	n	n	n	n	n	x	x
Cc1ccc(NC(=O)CSc2nc3ccccc3c(=O)n2CCCN2CCCCC2)cc1Cl	114.1	n	n	n	n	n	x	x	Mdm2 MdmX conf=103.2
CCOC(=O)[C@]12CCCC=C1N(CCC1=CCCCC1)C(=O)[C@H](CC(=O)NCc1ccc(OC)c(OC)c1)C2	x	x	x	n	x	x	x	x
CCOc1ccc(Cl)cc1-c1cc(C(=O)NCc2cc(C(F)(F)F)cc(C(F)(F)F)c2)[nH]n1	n	n	n	n	x	x	x	x
O=S(=O)(CC(CN1CCCCC1)N1CCCCC1)c1ccc2ccccc2c1 (stereo not drawn)	109	-59	97	62	75	n	n	104
Cc1ccc(-c2nc3ncccc3o2)cc1NC(=O)c1ccc([N+](=O)[O-])o1	56.8	n	n	53.5	81.5	n	n	102.1
Nc1nc2ncccc2cc1C(=O)NC1CCCCC1	x	x	x	n	x	x	x	x
Cc1ccc(CNC(=O)[C@H]2O[C@@H](n3ccc(N)nc3=O)[C@H](O)[C@@H]2O)o1	n	n	n	n	x	x	x	x
Cc1ccc(C(C)C)c(OCc2nn(CC(=O)c3ccc(Cl)cc3)c3[n+]2CCCCC3)c1	112	n	n	49	67	n	n	106
Cc1ccc2nc(NNC(=O)c3ccc4c(c3)OCCO4)sc2c1	n	n	n	n	x	n	x	x
O=C(/C=C\Nc1cccc(F)c1)c1cccs1	n	n	n	n	n	n	x	x
Cc1cccc(-c2nnc(SCCC(=O)N3CCOCC3)o2)c1	n	n	n	49	n	n	53	n
CC(=O)c1ccc(-c2ccc(C(=O)Nc3nc(-c4ccccn4)cs3)o2)cc1	76	n	n	n	n	n	x	x	Mdm2 MdmX conf=99
O=C(N/N=C/c1ccc[nH]1)c1ccc(COc2cccc3cccnc23)cc1	89.2	-54.2	n	n	n	n	x	x	Mdm2 MdmX conf=97.0
c1c2c(cc3sc(N4CCOCC4)nc13)OCCO2	n	n	n	55.0	n	n	63.0	n
ClC(Cl)(c1nnnn1-c1ccccc1)c1nnnn1-c1ccccc1	n	n	n	52	n	n	n	n
